For 25 compounds, Potency results are on record in PubChem BioAssay (NCATS).

Records with an inconclusive call do not appear. Where a call stands in place of a potency, no number is given. Unmarked numbers belong to inactive results. Calls of active or inactive are those of the source. Unless noted, calls follow the shape of the dose curve; as a rule, active = well fitted inhibition curve with a large enough effect; inconclusive = small, poorly fitted or top-dose-only effect, or effect the other way; inactive = flat fitted curve, though single readings scatter.

Test [1] is described as follows: qHTS for Inhibitors of Plasmodium falciparum (CP250) proliferation (AID 504320). In a few lines: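 Parasite growth measured as SYBR Green DNA fluorescence (ex 485, em 535 nm) after overnight lysis following 72 h culture at 37 °C, 0.3% parasitemia, 2.5% hematocrit. Values normalized against DMSO and 0.29 uM artemisinin controls, with plate-stack correction.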
Test [2] has as its target Atrial natriuretic peptide receptor 1 (Homo sapiens) (UniProt P16066). Kind of test: Natriuretic polypeptide receptor (hNpr1) antagonism - Pilot CMLD screen (AID 1347052; calls by dose curve;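 also: HEK293 cells with hNpr1 stimulated by hNppA peptide at 0.1 nM; cGMP level read as GloSensor luciferase luminescence after agonist stimulation; series mostly up to about 9.2 µM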).

Sequence of Atrial natriuretic peptide receptor 1 (Homo sapiens) (P16066 whole entry, looked up): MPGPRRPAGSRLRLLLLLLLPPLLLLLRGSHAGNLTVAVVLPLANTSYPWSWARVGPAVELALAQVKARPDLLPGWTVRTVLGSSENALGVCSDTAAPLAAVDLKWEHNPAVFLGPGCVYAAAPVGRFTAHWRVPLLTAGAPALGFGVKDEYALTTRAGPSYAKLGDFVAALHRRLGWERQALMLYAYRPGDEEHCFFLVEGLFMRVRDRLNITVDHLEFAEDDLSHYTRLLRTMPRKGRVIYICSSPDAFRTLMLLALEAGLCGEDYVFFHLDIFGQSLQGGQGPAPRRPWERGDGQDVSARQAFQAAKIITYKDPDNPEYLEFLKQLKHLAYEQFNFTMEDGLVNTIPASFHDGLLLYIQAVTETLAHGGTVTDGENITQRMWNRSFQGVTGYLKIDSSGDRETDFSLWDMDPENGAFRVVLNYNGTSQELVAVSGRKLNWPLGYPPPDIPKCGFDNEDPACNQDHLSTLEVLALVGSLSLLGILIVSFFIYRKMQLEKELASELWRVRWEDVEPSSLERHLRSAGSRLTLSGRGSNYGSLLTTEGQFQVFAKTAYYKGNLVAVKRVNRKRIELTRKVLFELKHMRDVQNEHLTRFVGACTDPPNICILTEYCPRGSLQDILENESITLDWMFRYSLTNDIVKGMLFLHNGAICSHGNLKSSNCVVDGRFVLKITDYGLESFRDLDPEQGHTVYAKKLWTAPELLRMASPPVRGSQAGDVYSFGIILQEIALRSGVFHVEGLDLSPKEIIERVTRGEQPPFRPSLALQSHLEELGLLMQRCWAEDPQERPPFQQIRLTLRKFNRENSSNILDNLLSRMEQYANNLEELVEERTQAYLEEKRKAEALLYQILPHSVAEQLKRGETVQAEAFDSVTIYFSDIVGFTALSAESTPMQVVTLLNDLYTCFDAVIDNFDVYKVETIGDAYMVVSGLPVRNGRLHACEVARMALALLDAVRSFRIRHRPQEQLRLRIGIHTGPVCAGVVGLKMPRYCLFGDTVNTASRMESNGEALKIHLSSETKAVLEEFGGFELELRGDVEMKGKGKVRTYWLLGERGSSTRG

Take `COc1ccc([C@]23Cc4cc(OC)c(OC)cc4[C@H](O2)C2=C(CCCC2=O)O3)cc1`: the Potency entry in test [1] and in test [2] was “inactive” each time.

Turning to `CCOC(=O)CN1C(=O)[C@@]2(CC(C)=CC[C@@H](COc3ccccc3)O2)c2ccccc21`, the Potency entry in test [1] and in test [2] was “inactive” in each case.

For `COc1ccc([C@]23Cc4cc(OC)c(OC)cc4[C@H](O2)c2c(cc(C)n(Cc4ccccc4)c2=O)O3)cc1`, the Potency result in test [1] and in test [2] was “inactive” in each case.

`C[C@H]1Cc2c(COc3ccccc3)nc3c(c2CO1)CN(C(=O)c1cc(I)ccc1F)CC3`: the Potency result in test [1] and in test [2] was “inactive” in each case.

As to `C[C@H]1C[C@@H](C)O[C@@]2(C1)C(=O)N(Cc1ccccc1C(F)(F)F)c1ccccc12`, the Potency entry in test [1] and in test [2] was “inactive” each time.

Regarding `O=C(N[C@H](c1ccccc1)C1CCCC=C1c1ccccc1)C(F)(F)F` (stereo not given in full), the Potency entry in test [1] and in test [2] was “inactive” each time.

Regarding `COC(=O)C(C(=O)OC)C1OC23CN(S(=O)(=O)c4ccc(C)cc4)C=CC2(C)C3c2ccccc21` (stereo not given), the Potency result in test [1] and in test [2] was “inactive” in each case.

`COc1cccc([C@@H]2Oc3ccc(Br)cc3C[C@@H]2OC(=O)Nc2cc(OC)c(OC)c(OC)c2)c1`: the Potency result in test [1] and in test [2] was “inactive” throughout.

In the case of `COC(=O)C1=C(C)N(Cc2ccccc2)C(=NCCc2ccccn2)NC1c1cccc(F)c1` (stereo not given), the Potency entry in test [1] and in test [2] was “inactive” throughout.

As to `CC(CCN1CCc2nc(-c3ccccc3)c(-c3ccccc3)cc2C1)=NO[C@H](C)CN1CCCCc2nc(C)c(C)cc21`, the Potency entry in test [1] and in test [2] was “inactive” throughout.

On to `COc1ccc2c(c1)[C@@]1(OCCC=C[C@@H]1C)C(=O)N2Cc1ccccc1C(F)(F)F`, for which the Potency result in test [1] and in test [2] was “inactive” in each case.

Regarding `CC1=C[C@@H](COCc2ccccc2)O[C@@]2(C1)C(=O)N(CC1CC1)c1ccccc12`, the Potency result in test [1] and in test [2] was “inactive” throughout.

Take `Fc1ccccc1-c1nc(-c2ccccc2)oc1NCc1ccccc1`: the Potency result in test [1] and in test [2] was “inactive” each time.

For the compound `O=C1N(Cc2ccc(Br)cc2)c2cccc(Br)c2[C@@]12O[C@H](COc1ccccc1)CC1=CCCC12` (stereo not given in full), the Potency entry in test [1] and in test [2] was “inactive” throughout.

As for `COC1=C[C@H](C(=O)NC2CCN(Cc3ccccc3)CC2)C(C)C(c2ccccc2)CC1=O` (stereo not given in full), the Potency entry in test [1] and in test [2] was “inactive” each time.

Consider `Oc1c(CN2CCOCC2)cc2c(c1-c1c(O)c(CN3CCOCC3)cc3c1CCCC3)CCCC2`, for which the Potency entry in test [1] and in test [2] was “inactive” throughout.

With `C[C@]12C[C@@](C)(C=C1C=Cc1ccccc1)C(=O)C[C@H]2c1ccccc1`, the Potency result in test [1] and in test [2] was “inactive” throughout.

Regarding `C[C@@H]1[C@H](c2ccccc2)c2cc3ccccc3nc2C(=O)C[C@@H]1C(=O)N1CCCC1`, the Potency result in test [1] and in test [2] was “inactive” throughout.

In the case of `COc1cc2c(cc1OC)[C@@H]1O[C@](CCCCN3C(=O)c4ccccc4C3=O)(C2)Oc2c1c(=O)oc1ccc(F)cc21`, the Potency entry in test [1] and in test [2] was “inactive” in each case.

For `COC(=O)C1=C(C)N(Cc2ccccc2)C(=NCC(C)C)NC1c1ccc(Br)cc1` (stereo not given), the Potency entry in test [1] and in test [2] was “inactive” each time.

Take `CCOC(=O)CN1C(=O)[C@]2(O[C@H](COc3ccccc3)CC3=CCCC32)c2c(Br)cccc21` (stereo not given in full): the Potency result in test [1] and in test [2] was “inactive” each time.

As for `CCN1C(=NCC(C)C)NC(c2cccc(F)c2)C(C(=O)OC)=C1C` (stereo not given), the Potency result in test [1] and in test [2] was “inactive” each time.

Consider `CCC=CC[C@@]1(C(=O)OC)C=C[C@@H](C)[C@H](c2ccccc2Br)N1C(=O)C(F)(F)F`, for which the Potency result in test [1] and in test [2] was “inactive” in each case.

With `C[C@@H]1C=CCC(=O)N[C@@H](c2ccc3ccccc3c2)[C@H](C)C=CCC(=O)N[C@@H]1c1ccc2ccccc2c1`, the Potency entry in test [1] and in test [2] was “inactive” throughout.

For `COC(=O)CC=C1c2ccccc2[C@@H](O)[C@@H]1C`, the Potency entry in test [1] and in test [2] was “inactive” in each case.
